Screens from PubChem BioAssay.
IL-1B inflam inh: blocks inflammasome-driven IL-1 beta release; THP-1 LPS/ATP IL-1B secretion, AlphaLISA, 16 h; hits give low values; activity change, % at 57.5 µM; hit rate 4.7% among 360,000; AID 743279; in the data active = activity change below about -50%; inconclusive = mostly about -30% to -49%; note: % is set by controls: 0 for no effect and ±100 for the full control effect
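THP-1 cells pretreated 1 hr with compounds (up to 57.5 uM final), then stimulated with LPS (250 ng/mL final) plus ATP (1.25 mM final); secreted IL-1B measured by AlphaLISA after 16 hr, decreased signal indicating inhibition.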
TDP1 cell noCPT: qHTS for Inhibitors of human tyrosyl-DNA phosphodiesterase 1 (TDP1): qHTS in cells in absence of CPT | DT40 Tdp1-/- hTDP1 cells, no CPT, ATP luminescence, 48 h | Potency, µM (top dose mostly 46.2 µM), for the others: at the highest dose activity change, negative = growth inhibition, most hits filed as inhibitors | hit rate 15% among 420,000 | AID 686978, 2013; note: potency is the fitted concentration of half-maximal effect; % is set by controls: 0 for no effect and ±100 for the full control effect; nearly all actives have a fitted effect of over 55% in size
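Chicken DT40 Tdp1-/- cells complemented with human TDP1, screened without camptothecin (DMSO vehicle only), 400 cells/well. Compounds pin-transferred, cells incubated at 37 °C for at least 48 hr. Growth read as ATP-dependent luminescence (CellTiter-Glo, 30 min at RT).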
TDP1 cell CPT: growth inhibition of DT40 Tdp1-/-;hTDP1 cells with camptothecin (screen for TDP1 inhibitors) | chicken DT40 Tdp1-/-;hTDP1 cells + 20 nM CPT, ATP luminescence, 48 h | hit rate 12% among 420,000 | AID 686979 | Potency, µM (series often up to 46.2 µM), without a hit: top-dose activity change, negative = growth inhibition, most hits filed as inhibitors; note: potency is the fitted concentration of half-maximal effect; % is set by controls: 0 for no effect and ±100 for the full control effect; nearly all actives have a fitted effect of over 55% in size
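Chicken DT40 Tdp1-/- cells stably complemented with human TDP1 were seeded at 400 cells/well in medium containing 20 nM camptothecin, exposed to pin-transferred compounds, and grown at 37 °C for at least 48 hr. Viability was read as ATP luminescence.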
HepG2 tox: HepG2 cytotoxicity, counter-screen for TGF-b inhibitors. HepG2 CAGA-GFP viability, ATP luminescence, 18 h. Potency, µM (titrated, usually from 46.1 µM), inactives show at the top dose activity change, negative = cytotoxicity, usual class: cytotoxic. hit rate 0.76% among 410,000. AID 588856; note: potency is the fitted concentration of half-maximal effect
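CellTiter-Glo luminescence gave cytotoxicity after 18 hours at 37 degrees C. The cells were HepG2 CAGA-GFP in 1% FBS DMEM, stimulated with 500 pg/mL TGF-beta after compound addition. %Activity was normalised to no-cell wells (complete cell-killing) and DMSO (no toxicity), and curves were fitted and classified.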
TGFb SMAD3 inh: blocks TGF-b signaling. HepG2 CAGA-GFP TGF-b/SMAD3 reporter, GFP fluorescence, 18 h; TGF-beta stimulated, 500 pg/mL final. hit rate 1.2% among 410,000. AID 588855. Potency, µM (doses to about 46.1 µM), for inactives: at the top dose activity, negative = inhibition, actives largely listed as inhibitors; note: potency is the fitted concentration of half-maximal effect; % is set by controls: 0 for no effect and ±100 for the full control effect; nearly all actives have a fitted effect of over 65% in size
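TGF-beta reporter screen: HEPG2 CAGA-GFP, 1% FBS, 500 pg/mL TGF-beta final, 18 h; per-cell GFP summed per well; curves fitted and categorized by class.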
S-ASM inh: human S-ASM enzyme inhibition. P17405. placental ASM, HMU-PC fluorogenic substrate, 60 min. Potency, µM (doses to about 57.5 µM), inactives show at the highest dose activity change, negative = inhibition, usual class: inhibitors. hit rate 0.006% among 340,000; note: potency is the fitted concentration of half-maximal effect
Target sequence (P17405 47-631 limits assumed): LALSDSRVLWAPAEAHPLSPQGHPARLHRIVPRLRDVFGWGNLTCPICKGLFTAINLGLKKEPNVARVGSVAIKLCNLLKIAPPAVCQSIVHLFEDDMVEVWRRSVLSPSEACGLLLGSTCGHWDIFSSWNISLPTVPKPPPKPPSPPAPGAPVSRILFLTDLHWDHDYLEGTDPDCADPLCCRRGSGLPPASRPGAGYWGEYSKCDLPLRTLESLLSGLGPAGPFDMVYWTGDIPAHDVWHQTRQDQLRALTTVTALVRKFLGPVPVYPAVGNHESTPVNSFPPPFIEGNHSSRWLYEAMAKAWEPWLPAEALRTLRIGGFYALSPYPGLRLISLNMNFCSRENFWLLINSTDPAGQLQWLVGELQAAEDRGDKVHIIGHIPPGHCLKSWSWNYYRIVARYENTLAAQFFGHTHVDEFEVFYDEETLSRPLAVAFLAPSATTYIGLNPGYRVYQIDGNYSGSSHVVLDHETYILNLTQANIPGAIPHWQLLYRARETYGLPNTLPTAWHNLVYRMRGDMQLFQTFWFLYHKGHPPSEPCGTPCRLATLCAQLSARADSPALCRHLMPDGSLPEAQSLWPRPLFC
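Human placenta-derived ASM enzyme was preincubated with compound for 10 minutes at room temperature, then given fluorogenic substrate HMU-PC0 (9 uM final) for 60 minutes at 37 °C; a pH 10 stop preceded fluorescence reading at Ex 386/Em 447 nm.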
* marks the source's active call; other numbers are inactive results; ? = inconclusive; / = no result shown; [ ] = dose if it differs, or a comment. Compounds with a hit are over-represented: about 19% of the library has one in this group of screens. Unless noted, calls come from the whole dose curve; as a rule, active = well fitted curve in the direction sought with a large enough effect; inconclusive = small, poorly fitted or top-dose-only effect, or another doubt; inactive = no such curve, though single readings can be large; an effect the other way counts as inactive or inconclusive.

SMILES	IL-1B inflam inh	TDP1 cell noCPT	TDP1 cell CPT	HepG2 tox	TGFb SMAD3 inh	S-ASM inh
O=C(N/N=C/c1cccs1)c1cc(-c2ccncc2)nc2ccccc12	19.3	0.581µM*	0.581µM*	-22.2%	?	2.7%
CSCC[C@H](NC(=O)N1CCn2c1nc1ccccc12)C(=O)NC1CC1	-17.3	3.4%	17.1%	-4.9%	0.8%	3.5%
CC(/C=N/n1cnnc1)=C\c1ccccc1	3.2	-8.4%	-14.2%	-20.9%	5.5%	-0.1%
CCc1ccccc1NC(=O)c1ccc2c(SCC(=O)O)c3c(nc2c1)CCC3	/	-16.7%	21.7%	-4.7%	-44.0%	/
CCOC(=O)c1ccc(NC(=O)CC2C(=O)N(c3cccc(OC)c3)C(=O)N2Cc2ccc(OC)cc2)cc1 (stereo not given)	/	?	20.6µM*	-29.7%	-15.3%	/
CCN(CC)CC(=O)c1c(N)n(Cc2ccccc2)c(=O)n(C)c1=O	-9.2	1.1%	5.8%	-0.5%	11.9%	1.1%
Cc1ccc2c(c1)c1c(n2CC(O)Cn2ccnc2C)C(=O)CCC1 (stereo not given)	-7.9	?	?	-2.7%	0.8%	121.9%
COc1ccc2cc(CNCc3ccccc3C(F)(F)F)c(N3CCCC(CO)C3)nc2c1 (stereo not given)	/	-28.9%	-12.1%[9.04 µM]	/	/	/
O=C(CCS(=O)(=O)c1nc(-c2ccc3c(c2)OCO3)cc(C(F)(F)F)n1)Nc1ccc(F)c(Cl)c1	/	5.8µM*	2.59µM*	12.6µM*	20µM*	/
C/C(=N\NC1=NCCN1)c1ccccc1	-1.4	?	5.0%	-1.2%	16.0%	3.3%
CCCCNC(=O)C(NC(=O)Cc1cc(C(F)(F)F)cc(C(F)(F)F)c1)C(=O)c1ccccc1 (stereo not given)	-7.7	?	29.1µM*	/	/	/
COCCCN=C1NN=C(c2cc(C)n(Cc3ccco3)c2C)CS1	35.2	0.0291µM*	0.651µM*	-21.8%	?	-0.2%
Cc1ccc2nc(C3CCCN(C(=S)Nc4ccccc4C)C3)[nH]c2c1 (stereo not given)	-2.3	20.6µM*	?	-41.8%	?	-9.8%
COc1ccc(OCCCC(=O)OCC(=O)NNC(=O)c2ccc([N+](=O)[O-])cc2)cc1	1.3	5.2%	10.1%	4.2%	-19.7%	-2.9%
CC(NC(=O)c1c(O)nc2ccccn2c1=O)c1ccccc1 (stereo not given)	/	18.4µM*	23.1µM*	-16.7%	9.4%	/
COc1ccc(NC(=O)c2c(NCc3cccc(F)c3)sc3c2CCCC3)c(OC)c1	/	?	?	-25.6%	?	/
CCOC(=O)c1cccc(Nc2cc(-c3ccccc3)ncn2)c1	/	14.6µM*	14.6µM*	3.6%	-1.1%	/
O=C(NC(=S)N1CCc2ccccc21)c1ccc(Br)o1	0.0	5.17µM*	2.91µM*	-0.9%	-16.8%	7.7%
CCn1c(C(=O)Nc2c(C)cccc2C)cc2sc(Cl)cc21	/	?	-25.0%	-14.2%	3.5%	/
CC(=O)C1CCC2C3CC=C4CC(O)CC[C@@]4(C)C3CC[C@]12C (stereo not given in full)	/	-5.3%	2.0%	/	/	/
CC(=O)N[C@@H](CC(=O)N[C@H](CCC(=O)O)C(=O)O)C(=O)O	12.2	-0.3%	-1.1%	-2.9%	-6.7%	3.7%
CCN(Cc1ccccc1)C(=O)c1ccc(C)c(S(=O)(=O)N2CCCCC2)c1	0.1	16.4µM*	?	-17.6%	-20.0%	-1.6%
Cc1cc2c(cc1S(=O)(=O)Nc1cccc(C(F)(F)F)c1)OCCN2C	/	?	-23.7%	-48.8%	3.55µM*	/
C[C@H]1CCC(=O)N([C@H](COc2ccccc2)Cc2ccccc2)CC1	-4.1	16.4µM*	18.4µM*	-12.6%	-24.5%	-0.2%
C#CCOc1c(Cl)cc(/C=N/NC(N)=S)cc1OCC	23.6	10.3µM*	?	15.8%	0.0%	3.1%
SMILES	IL-1B inflam inh	TDP1 cell noCPT	TDP1 cell CPT	HepG2 tox	TGFb SMAD3 inh	S-ASM inh
Cn1cc(CN2CCCC(CO)(Cc3cccc(Cl)c3)C2)cn1 (stereo not given)	-16.1	?	-20.6%	-0.3%	11.4%	7.1%
CC(C)CCOc1cccc(OCC(=O)Nc2ccncc2)c1	-23.1	13µM*	?	-10.4%	0.0%	-2.5%
Cc1ccc(S(=O)(=O)N(C)CC(=O)NCC(c2ccco2)N(C)C)cc1 (stereo not given)	-6.0	-3.5%	8.5%	-13.0%	0.9%	5.1%
COC(=O)C1CCN(Cc2ccc3c(c2)CN(C(=O)c2ccc(-n4cnnn4)cc2)CCO3)CC1	/	-7.3%	0.2%[9.04 µM]	/	/	/
CCCCn1c(SCC(=O)Nc2cc(C)on2)nc2cc(S(N)(=O)=O)ccc21	-17.2	-4.1%	-14.2%	-4.5%	-1.6%	-2.2%
O=C(Nc1ccccc1Oc1ccccc1)C1=COCCO1	12.6	-6.1%	-6.3%	-3.6%	-3.7%	-1.2%
O=C(COc1ccccc1[N+](=O)[O-])c1ccccc1	-17.9	5.17µM*	3.66µM*	2.8%	?	-0.3%
CCC(Oc1ccccc1)C(=O)N[C@@H]1C(=O)N2[C@@H]1SC(C)(C)[C@@H]2C(=O)O (stereo not given in full)	/	0.4%	0.3%	/	/	/
CCCCC(=O)Nc1ccc(C(=O)OC2CCCCC2)cc1	-9.4	?	?	-15.1%	?	-9.0%
COc1cc2c(cc1OC)CN(C(=O)c1ccc(S(=O)(=O)N3CCCCC3)cc1)CC2	-2.2	16.4µM*	25.9µM*	-14.0%	-6.5%	0.2%
Cc1ccc(C)c(N2CCN(C(=O)C(C)n3c(C)c4cnn(-c5ccccc5)c(=O)c4c3C)CC2)c1 (stereo not given)	/	16.4µM*	20.6µM*	-14.7%	?	/
CN(CC1CCCN(CCc2ccccc2F)C1)C(=O)c1cc2ccccc2o1 (stereo not given)	?	?	?	-57.5%	?	/
Cc1ccc(Nc2c([N+](=O)[O-])cc(C(=O)N3CC(=O)Nc4ccccc43)cc2[N+](=O)[O-])c(C)c1	-11.2	?	14.6µM*	1.5%	?	?
CCOc1ccc(/C=C2\CCc3ccccc3C2=O)cc1	-10.0	?	1.7%	-1.7%	-10.0%	4.2%
COc1cc(/C=C/c2ccc3c(Br)cc(Br)c(O)c3n2)ccc1O	25.0	5.17µM*	3.26µM*	-44.6%	?	-1.2%
Cc1ccc2c(=O)cc(C(=O)Nc3ccc(S(=O)(=O)N(C)Cc4ccccc4)cc3)oc2c1C	/	3.26µM*	4.11µM*	-0.1%	1.7%	/
COc1ccccc1C(=O)NCC(=O)OCC(=O)c1cccc2ccccc12	37.5	?	?	15.3%	3.6%	-1.9%
